Assay results reported in PubChem BioAssay (EPA / NIEHS).
Results filed as inconclusive are left out. Activity calls are given as the source filed them. How the source made its calls: active means hit-call score of the fitted dose curve at least 0.9, where 1 is the maximum; inconclusive means response in the unintended direction; inactive means score below 0.9.

What was measured:
[1] = Tanguay_ZF_120hpf_SWIM_legacy: (Legacy) Oregon State University Tanguay Lab 120 Hour Post-fertilization zebrafish Assay for Swim Bladder Malformation (AID 2283654);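 further: swim bladder malformation in each larva scored yes or no under brightfield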
Procedure, shortened: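 Scoring is binary for swim bladder defects at 120 hpf, by brightfield inspection of zebrafish larvae. Embryos were exposed singly from 6 hpf after pronase dechorionation, at 28C with 0.64% DMSO; mortality excluded scoring.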

[2] = Tanguay_ZF_120hpf_NC_legacy: (Legacy) Oregon State University Tanguay Lab 120 Hour Post-fertilization zebrafish Assay for Notochord and Tail Malformation (AID 2283656)
Procedure, shortened: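 Binary notochord-distortion calls, made by brightfield inspection, form the read-out; activity is fitted in the positive direction against DMSO. Exposure ran statically from 6 to 120 hpf at 28C with 0.64% DMSO.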

[3] = Tanguay_ZF_120hpf_TR_legacy: (Legacy) Oregon State University Tanguay Lab 120 Hour Post-fertilization zebrafish Assay for Touch Response (AID 2283667)
Procedure, shortened: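 Binary touch-response endpoint in larvae at 120 hpf after static waterborne exposure from embryo stage (28°C, 0.64% DMSO vehicle, 5 uM trimethyltin chloride as positive control); embryos dead at 24 or 120 hpf excluded; fitted as gain versus DMSO.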

[4] = Tanguay_ZF_120hpf_TRUN_legacy: (Legacy) Oregon State University Tanguay Lab 120 Hour Post-fertilization zebrafish Assay for Truncated Body (AID 2283655)
Procedure, shortened: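 5D wild-type larvae; pronase dechorionation; static exposure 6→120 hpf, 28C; DMSO 0.64% final; 5uM trimethyltin chloride positive control. Readout: presence/absence of truncated body, analyzed relative to DMSO.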

[5] = test system: Thyroperoxidase (TPO), gene 54314; test: CCTE_Simmons_AUR_rTPO: CCTE's Amplex UltraRed Assay for Thyroperoxidase (TPO) Inhibition, Simmons Lab (AID 2283662);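 further: potency for loss of signal meaning inhibition of peroxidase activity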
Procedure, shortened: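 Rat thyroid microsomes (5 ug protein) with 25 uM Amplex UltraRed and 300 uM H2O2 in 200 mM phosphate buffer, 30 min at 37C in dark; fluorescence 544/590 nm. Eight concentrations, 5 nM–87.5 uM final, 0.5% DMSO, triplicate biological replicates.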

[6] = CCTE_Simmons_CellTiterGLO_HEK293T: Viability Assessment in CCTE's Assays for Thyroperoxidase (TPO) Inhibition, Simmons Lab (AID 2283665);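 further: cells exposed to compound for 24 h before readout; actives reduce ATP signal below DMSO vehicle meaning cytotoxicity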
Procedure, shortened: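 ATP depletion measured in HEK293T cells after 24 h dosing (8 concentrations, 5 nM–87.5 uM final; DMSO 0.5%) using CellTiter-Glo luminescence; curves fit for loss of signal against DMSO baseline.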

SMILES	outcome [1]	outcome [2]	outcome [3]	outcome [4]	AC50 [5]	AC50 [6]
COc1ccc(C(=O)Nc2nc3ccccc3c(NCc3ccccc3)c2C#N)cc1	inactive	inactive	inactive			
COC(=O)[C@H]1[C@H]2C[C@@H]3c4[nH]c5cc(OC)ccc5c4CCN3C[C@H]2C[C@@H](OC(=O)c2cc(OC)c(OC)c(OC)c2)[C@@H]1OC		inactive	inactive	inactive	7.3 µM (active)	45.3 µM (active)
Oc1ccc(O)cc1			inactive	inactive	0.767 µM (active)	35.4 µM (active)
Cn1cnc2c1c(=O)[nH]c(=O)n2C	inactive	inactive	inactive			
CC(=O)[C@@]1(O)CC[C@H]2[C@@H]3CCC4=CC(=O)CC[C@]4(C)[C@H]3CC[C@@]21C	inactive	inactive	inactive	inactive		
CC(=O)CC(c1ccccc1)c1c(O)c2ccccc2oc1=O (stereo not drawn)	inactive		inactive	inactive		
COc1ccc(OC(F)(F)F)cc1CN[C@H]1CCCN[C@H]1c1ccccc1	inactive		inactive	inactive		
O=C(N[C@@H](c1ccccc1)[C@@H]1CCCCN1)c1cccc(C(F)(F)F)c1Cl		inactive	inactive	inactive		
